Reference: PubChem BioAssay (NCI)
This is part of a sample that, as a whole, favours compounds with a hit. Of some 83,000 tested, about 20% had one in any assay.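 Single-concentration screen, 48 h exposure, 96-well plates. Endpoint: percent growth. Below 10 = active.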 The source made the active and inactive calls.

Legend:
Experiment in all cases: NCI-60 one-dose screen, 48 h (100 = growth as untreated, 0 = no growth, -100 = all killed)
Details in all cases: 10 µM unless noted
NCI-H23 lung = tested on: NCI-H23 lung
NCI-H226 lung = tested on: NCI-H226 lung
NCI-H322M lung = tested on: NCI-H322M lung
HOP-62 NSCLC = tested on: HOP-62 NSCLC
NCI-H460 lung = tested on: NCI-H460 lung
HOP-92 NSCLC = tested on: HOP-92 NSCLC
NCI-H522 lung = tested on: NCI-H522 lung
A549/ATCC NSCLC = tested on: A549/ATCC NSCLC
786-0 renal = tested on: 786-0 renal
COLO 205 colon = tested on: COLO 205 colon

Measured: growth

COC(=O)N1CC(Oc2ccccn2)C2CC1c1ccccc1O2 (stereo not given)
inactive: NCI-H23 lung 94% | NCI-H226 lung 104% | NCI-H322M lung 119% | HOP-62 NSCLC 100% | NCI-H460 lung 100% | HOP-92 NSCLC 90.3% | NCI-H522 lung 97.6% | A549/ATCC NSCLC 98.6% | 786-0 renal 104% | COLO 205 colon 102%

CCOC(=O)C1=C(C)C(Cl)=N/C1=C\c1[nH]c(Cl)c(C)c1C(=O)OCC
inactive: NCI-H23 lung 98.2% | NCI-H226 lung 65.1% | NCI-H322M lung 100% | HOP-62 NSCLC 96.5% | NCI-H460 lung 108% | HOP-92 NSCLC 87.8% | NCI-H522 lung 77.5% | A549/ATCC NSCLC 78% | 786-0 renal 97.7% | COLO 205 colon 107%

COc1ccc(C(=S)N2CCN(c3ccc(Cl)cc3)CC2)cc1
inactive: NCI-H23 lung 101% | NCI-H226 lung 96% | NCI-H322M lung 89.3% | HOP-62 NSCLC 97.8% | NCI-H460 lung 105% | HOP-92 NSCLC 89.9% | NCI-H522 lung 75.6% | A549/ATCC NSCLC 84% | 786-0 renal 92.5% | COLO 205 colon 103%

Cc1cc(Nc2ccc(C(=O)N3CCCC3)cc2)nc(NCCCNc2ccnc3cc(Cl)ccc23)n1
inactive: NCI-H23 lung 87.8% | NCI-H226 lung 105% | NCI-H322M lung 85.8% | HOP-62 NSCLC 81.2% | NCI-H460 lung 59.4% | HOP-92 NSCLC 90.5% | NCI-H522 lung 65.6% | A549/ATCC NSCLC 104% | 786-0 renal 87.9% | COLO 205 colon 76.5%

N[C@H]1CCC[C@@H]1NCCCCN1C(=O)c2cccc3cc([N+](=O)[O-])cc(c23)C1=O
inactive: NCI-H23 lung 47.7% | NCI-H226 lung 34.4% | NCI-H322M lung 53.4% | HOP-62 NSCLC 38.4% | NCI-H460 lung 13.7% | HOP-92 NSCLC 30.1% | NCI-H522 lung 38.4% | A549/ATCC NSCLC 27.6% | 786-0 renal 31% | COLO 205 colon 26%

CCOC(=O)c1c(C)nc2ccccc2c1/C=C/c1cccs1
inactive: NCI-H23 lung 57.6% | NCI-H226 lung 72.4% | NCI-H322M lung 89.1% | HOP-62 NSCLC 84.7% | NCI-H460 lung 85.2% | HOP-92 NSCLC 68.6% | NCI-H522 lung 57% | A549/ATCC NSCLC 64.9% | 786-0 renal 89.7% | COLO 205 colon 84.5%

O=C(/C=C/c1ccc(Cl)cc1)c1cccc(OCCCOc2cccc(C(=O)/C=C/c3ccc(Cl)cc3)c2)c1
inactive: NCI-H23 lung 102% | NCI-H226 lung 104% | NCI-H322M lung 103% | HOP-62 NSCLC 107% | NCI-H460 lung 102% | HOP-92 NSCLC 120% | NCI-H522 lung 96.2% | A549/ATCC NSCLC 92.7% | 786-0 renal 102% | COLO 205 colon 113%

C=CN(C(=O)N1CCN(c2cc3c(cc2F)c(=O)c(C(=O)O)cn3C2CC2)CC1)c1nc(-c2ccc(OC)cc2)cs1
inactive: NCI-H23 lung 12.7% | NCI-H226 lung 37.8% | NCI-H322M lung 15.3% | HOP-62 NSCLC 18.5% | NCI-H460 lung 10.8% | NCI-H522 lung 12.7% | A549/ATCC NSCLC 16.6% | 786-0 renal 30.5% | COLO 205 colon 29.5%
active: HOP-92 NSCLC -14.1%

COC(=O)c1c2c(c(C)[n+]([O-])c1C)C(=O)C(NCc1ccc(OC)cc1)=CC2=O
inactive: NCI-H23 lung 27.5% | NCI-H226 lung 81.7% | HOP-62 NSCLC 47.7% | NCI-H460 lung 10.2% | HOP-92 NSCLC 36.9% | 786-0 renal 54.2%
active: NCI-H322M lung 6.55% | NCI-H522 lung -5.69% | A549/ATCC NSCLC 4.4% | COLO 205 colon -45.2%

O=P(O)(O)OCC1OC(n2cnc3c(NCc4ccco4)ncnc32)C(O)C1O (stereo not given)
inactive: NCI-H23 lung 18% | NCI-H226 lung 20.4% | NCI-H322M lung 28.3% | HOP-62 NSCLC 16% | NCI-H460 lung 12.6% | 786-0 renal 10.5% | COLO 205 colon 22.8%
active: HOP-92 NSCLC -7.22% | NCI-H522 lung -32.7% | A549/ATCC NSCLC 7.15%

CNCc1cccc2c1OCCOCCOCCNS(=O)(=O)c1ccc(cc1)-c1cnc(N)c(n1)C(=O)N2
inactive: NCI-H23 lung 36.7% | NCI-H226 lung 24.5% | NCI-H322M lung 46.2% | HOP-62 NSCLC 26.4% | HOP-92 NSCLC 61.7% | A549/ATCC NSCLC 46.3% | 786-0 renal 30.8%
active: NCI-H460 lung 9.41% | NCI-H522 lung 9.67% | COLO 205 colon -18.7%

Nc1nc(N)c2c(n1)NC(c1cccc(Nc3ccnc4cc(C(F)(F)F)ccc34)c1)CC(c1ccccc1)=N2 (stereo not given)
inactive: NCI-H23 lung 67.1% | NCI-H226 lung 87.8% | NCI-H322M lung 91.8% | HOP-62 NSCLC 54.9% | NCI-H460 lung 22.6% | HOP-92 NSCLC 45% | NCI-H522 lung 28.8% | A549/ATCC NSCLC 41.4% | 786-0 renal 67.5% | COLO 205 colon 30.2%

CC(C)(C)n1cc(-c2ccnc(NCCNS(=O)(=O)c3ccc(O)cc3)c2)c(-c2cccc(O)c2)n1
inactive: NCI-H23 lung 98.6% | NCI-H226 lung 102% | NCI-H322M lung 105% | HOP-62 NSCLC 101% | NCI-H460 lung 104% | HOP-92 NSCLC 102% | NCI-H522 lung 94.8% | A549/ATCC NSCLC 97.3% | 786-0 renal 103% | COLO 205 colon 91.9%

C=C1C(=O)O[C@H]2[C@H]1CC/C(COC(=O)NCc1ccc(Cn3c(=O)sn(-c4ccc(C#N)cc4)c3=O)cc1)=C\CC[C@@]1(C)O[C@@H]21
active: NCI-H522 lung -28%
inactive: NCI-H23 lung 78.2% | NCI-H226 lung 95.5% | NCI-H322M lung 104% | HOP-62 NSCLC 92.2% | NCI-H460 lung 104% | HOP-92 NSCLC 26.1% | A549/ATCC NSCLC 96.7% | 786-0 renal 66.1% | COLO 205 colon 38.1%

C#Cc1cccc(Nc2nc(C)nc3cc(NC(=O)CCl)ccc23)c1
active: NCI-H23 lung -55.6% | NCI-H226 lung -28.1% | NCI-H322M lung -31.3% | HOP-62 NSCLC -84.2% | NCI-H460 lung -64.1% | HOP-92 NSCLC -82% | NCI-H522 lung -77.5% | A549/ATCC NSCLC 5.92% | 786-0 renal -72.5% | COLO 205 colon -78.6%

O=C(O)/C=C/C(=O)Nc1cccc(Cn2nnc3cc(Cl)c(Cl)cc32)c1
inactive: NCI-H23 lung 97.3% | NCI-H226 lung 89.8% | NCI-H322M lung 101% | HOP-62 NSCLC 98.4% | NCI-H460 lung 105% | HOP-92 NSCLC 97.5% | NCI-H522 lung 96.2% | A549/ATCC NSCLC 102% | 786-0 renal 99.7% | COLO 205 colon 112%

COc1cc(-c2nc3c(ncc4ccc(=O)n(-c5ccccc5)c43)s2)cc(OC)c1OC
inactive: NCI-H23 lung 80.5% | NCI-H226 lung 63.3% | NCI-H322M lung 73.6% | HOP-62 NSCLC 88.6% | NCI-H460 lung 84.3% | HOP-92 NSCLC 19.1% | NCI-H522 lung 64.8% | A549/ATCC NSCLC 86.3% | 786-0 renal 46.7% | COLO 205 colon 79.2%

Cc1c2ccncc2c(C)c2c1c1cc(CO)ccc1n2C
active: NCI-H23 lung 6.65% | NCI-H226 lung -49.2% | NCI-H322M lung 3.23% | HOP-62 NSCLC -19.6% | NCI-H460 lung -35.4% | HOP-92 NSCLC -5.78% | A549/ATCC NSCLC 2.79% | 786-0 renal 1.95% | COLO 205 colon -39%
inactive: NCI-H522 lung 21.1%

C=C(c1ccc(OC)c(/C=C/C(=O)c2ccc3c(c2)OCO3)c1)c1cc(OC)c(OC)c(OC)c1
inactive: NCI-H23 lung 15.9% | NCI-H322M lung 35.1% | HOP-62 NSCLC 36% | HOP-92 NSCLC 12.7% | A549/ATCC NSCLC 27.3% | 786-0 renal 12.6%
active: NCI-H226 lung -40.4% | NCI-H460 lung 0.841% | NCI-H522 lung 5.55% | COLO 205 colon 5.33%

CCN(CC)CCCN1C(=O)c2c(c(C)c3c(oc4ccc(OC)cc43)c2C)C1=O
inactive: NCI-H23 lung 104% | NCI-H226 lung 32.4% | NCI-H322M lung 102% | HOP-62 NSCLC 93.9% | NCI-H460 lung 108% | HOP-92 NSCLC 86.7% | NCI-H522 lung 93.9% | A549/ATCC NSCLC 101% | 786-0 renal 40.2% | COLO 205 colon 92.2%

CCN(CC)CCCN1C(=O)c2c(c(C)c3c(oc4ccc(O)cc43)c2C)C1=O
active: NCI-H226 lung -44.7% | NCI-H460 lung -25.9% | A549/ATCC NSCLC -76.8% | 786-0 renal -72.6%
inactive: NCI-H23 lung 92.7% | NCI-H322M lung 81.3% | HOP-62 NSCLC 89.9% | HOP-92 NSCLC 69.3% | NCI-H522 lung 80% | COLO 205 colon 64%

CC/C(Cc1ccccc1)=C(\c1ccc(OCCCN(C)C)cc1)c1ccc(OC(=O)NCc2ccccc2)cc1
inactive: NCI-H23 lung 92.9% | NCI-H226 lung 86.4% | NCI-H322M lung 87.2% | HOP-62 NSCLC 85.7% | HOP-92 NSCLC 38.6% | NCI-H522 lung 95.5% | A549/ATCC NSCLC 61.9% | 786-0 renal 62%
active: NCI-H460 lung 7.02% | COLO 205 colon 4.67%

Cn1c(=O)c2[nH]c(SCC(=O)Nc3ccc(C(=O)/C=C/c4ccccc4Cl)cc3)nc2n(C)c1=O
inactive: NCI-H23 lung 98.1% | NCI-H226 lung 93.1% | NCI-H322M lung 97.6% | HOP-62 NSCLC 90.4% | NCI-H460 lung 102% | HOP-92 NSCLC 65% | NCI-H522 lung 94.3% | A549/ATCC NSCLC 86.7% | 786-0 renal 88.3% | COLO 205 colon 117%

CCOC(=O)c1cnc2c(N=Nc3ccc(OC)cc3)c(N)nn2c1N
inactive: NCI-H23 lung 98.8% | NCI-H226 lung 99.7% | NCI-H322M lung 97.9% | HOP-62 NSCLC 104% | NCI-H460 lung 103% | HOP-92 NSCLC 113% | NCI-H522 lung 86.8% | A549/ATCC NSCLC 95% | 786-0 renal 104% | COLO 205 colon 106%

FC(F)(F)c1ccc(Cn2cc(CSc3nc4ccccc4s3)nn2)cc1
inactive: NCI-H23 lung 97.6% | NCI-H226 lung 83.1% | NCI-H322M lung 94.4% | HOP-62 NSCLC 89% | NCI-H460 lung 102% | HOP-92 NSCLC 85.4% | NCI-H522 lung 88.2% | A549/ATCC NSCLC 90.1% | 786-0 renal 98.1% | COLO 205 colon 103%

COc1ccc(NC(=O)Nc2ccc(OCCCCCC(=O)NO)cc2)cc1
inactive: NCI-H23 lung 98% | NCI-H226 lung 100% | NCI-H322M lung 94.7% | HOP-62 NSCLC 102% | NCI-H460 lung 96.3% | HOP-92 NSCLC 94% | NCI-H522 lung 68.1% | A549/ATCC NSCLC 90.3% | 786-0 renal 97.1% | COLO 205 colon 110%
